HT1080NT lethal = kills 2HG-producing HT-1080-NT fibrosarcoma cells. HT-1080-NT fibrosarcoma viability, CellTiter-Glo ATP luminescence, 48 h. Potency, µM (series often up to 46.1 µM), inactives show at the highest dose activity, negative = less viability, actives largely listed as cytotoxic. actives 1.6% (n = 360,000). AID 686970;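 note: NT is the 2HG producing partner of a matched IDH1 knockdown line; potency is the fitted concentration of half-maximal effect; 0% = DMSO-treated cells and -100% = media-only wells without cells; nearly all actives have a fitted effect of over 55% in size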
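HT-1080-NT fibrosarcoma cells (2HG-overproducing), 750 cells/well in RPMI with 5% FBS, dosed after 2 h and incubated 48 h at 37C. CellTiter-Glo luminescence normalized to DMSO and no-cell wells; concentration-response curves fitted and classed.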
DT40 TDP1 CPT = DT40-hTDP1 cell growth loss with CPT; chicken DT40 Tdp1-/-;hTDP1 cells + 20 nM CPT, ATP luminescence, 48 h; Potency, µM (top dose mostly 46.2 µM), without a hit: top-dose activity change, negative = growth inhibition, usual class: inhibitors; actives 12% (n = 420,000); AID 686979; note: potency is the fitted concentration of half-maximal effect; nearly all actives have a fitted effect of over 55% in size
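Chicken DT40 Tdp1-/- cells stably complemented with human TDP1 were seeded at 400 cells/well in medium containing 20 nM camptothecin, exposed to pin-transferred compounds, and grown at 37 °C for at least 48 hr. Viability was read as ATP luminescence.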
TDP1 cell noCPT = qHTS for Inhibitors of human tyrosyl-DNA phosphodiesterase 1 (TDP1): qHTS in cells in absence of CPT | DT40 Tdp1-/- hTDP1 cells, no CPT, ATP luminescence, 48 h | Potency, µM (highest dose often 46.2 µM), inactives show top-dose activity change, negative = growth inhibition, hits mostly inhibitors | actives 15% (n = 420,000) | AID 686978, 2013; note: potency is the fitted concentration of half-maximal effect; nearly all actives have a fitted effect of over 55% in size
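Camptothecin absent (DMSO only). Human TDP1-complemented DT40 knockout cells, 400 cells/well, 37 °C for minimum 48 hr; ATP measured via CellTiter-Glo, 30 min dark incubation, luminescence.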
IL-1B inflam inh = blocks inflammasome-driven IL-1 beta release; activity change, % at 57.5 µM; THP-1 LPS/ATP IL-1B secretion, AlphaLISA, 16 h; stronger effect = lower value; AID 743279; actives 4.7% (n = 360,000); in the data active = activity change below about -50%; inconclusive = mostly about -30% to -49%
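Secreted IL-1B measured by AlphaLISA bead assay after 16 h compound exposure of THP-1 cells; compounds (final up to 57.5 uM) added 1 h before LPS (250 ng/mL) and ATP (1.25 mM) stimulation; lower signal means less secretion.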
HT1080 IDH1KD tx = kills HT-1080 cells with IDH1 knockdown; HT-1080 IDH1 knockdown viability, ATP luminescence, 48 h; Potency, µM (top dose mostly 46.1 µM), inactives show at the highest dose activity, negative = toxicity, actives largely listed as cytotoxic; actives 2% (n = 360,000);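 note: potency is the fitted concentration of half-maximal effect; 0% = DMSO wells and -100% = cell-free medium wells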
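HT-1080-IDH1KD cells (IDH1 knocked down), 750/well in RPMI with 5% FBS, treated with compound 48 h at 37 degrees C. Viability by CellTiter-Glo luminescence, normalised to DMSO and no-cell wells; concentration-response curves classed.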
uPA generation = cell surface uPA generation inhibition; cell surface uPA generation assay, qHTS; Potency, µM (titrated, usually from 38.3 µM), for the others: top-dose activity change, negative = inhibition, actives largely listed as inhibitors; actives 0.31% (n = 330,000); active = well fitted inhibition curve with a large enough effect; inconclusive = small, poorly fitted or top-dose-only effect; inactive = no such curve, though single readings can be large or run the other way; tested in mouse RAW 264.7 cells; note: potency is the fitted concentration of half-maximal effect; nearly all actives have a fitted effect of over 55% in size
An asterisk follows results filed as active; i = inactive; ? = inconclusive; . = no result shown. Only some compounds are listed: those with a hit (about 19% of all), similar ones and a draw of the others. Unless noted, calls come from the whole dose curve; as a rule, active = well fitted curve in the direction sought with a large enough effect; inconclusive = small, poorly fitted or top-dose-only effect, or another doubt; inactive = no such curve, though single readings can be large; an effect the other way counts as inactive or inconclusive. Unless noted, % is set by controls: 0 for no effect and ±100 for the full control effect.

SMILES | HT1080NT lethal | DT40 TDP1 CPT | TDP1 cell noCPT | IL-1B inflam inh | HT1080 IDH1KD tx | uPA generation
CCc1ccc(NC(=O)C2=CC(c3cccs3)=NS(=O)(=O)N2C)cc1 | -3% | ? | 16µM* | -19 | -4% | 20%
COc1cc(/C=C2/SC(=O)NC2=O)ccc1OCc1ccccc1 | 23µM* | -18% | ? | 102 | ? | ?
COc1ccc2c(=O)c(-c3ccccc3)coc2c1 | 1% | ? | ? | -7 | 0% | ?
CNS(=O)(=O)c1cn(CC(=O)N2CCN(c3ccc(OC)cc3)CC2)cc1S(=O)(=O)NC | . | -21% | ? | . | . | .
COc1ccc(OC)c(N(CC(=O)NCc2ccccc2)S(=O)(=O)c2ccc(OC)c(OC)c2)c1 | -9% | 21µM* | ? | 47 | 1% | -3%
Cc1ccc(-c2csc(NC(=O)c3ccc([N+](=O)[O-])o3)n2)cc1 | 4% | ? | ? | -106* | -27% | -3%
CCOc1ccc(C2=Nc3ccc(Br)cc3C(c3ccc(N4CCOCC4)cc3)=NN2)cc1 | 18% | ? | 15µM* | -25 | 8% | 5%
CC(C)CCN1CCC[C@]2(N[C@H](c3ccc(C(F)(F)F)cc3)[C@@H]3C(=O)N(Cc4ccccc4)C(=O)[C@@H]32)C1=O | -1% | 18µM* | 16µM* | -19 | -14% | .
CCOCCCn1c(SCC(=O)Nc2cc(C)ccc2C)nc2c(oc3ccccc32)c1=O | . | -13% | -14% | . | . | .
Cc1nc2ccccc2nc1N1CCCC1 | 25% | 7% | 4% | 33 | 15% | -1%
Cc1cccc([C@@H]2[C@@H]3C(=O)N(Cc4ccccc4)C(=O)[C@@H]3[C@]3(Cc4ccc(Cl)cc4)C(=O)N(c4ccc(Br)cc4)C(=O)N23)c1 | 6% | -29% | ? | -10 | 10% | 17%
CCCN(CCC)C(=O)C(c1ccccc1)C1(O)CCCCC1 (stereo not drawn) | 0% | ? | ? | -13 | 1% | -5%
COc1ccc(CC(N)c2csc(Nc3nc(C)cnc3C)n2)cc1 (stereo not drawn) | ? | 18µM* | 15µM* | -23 | ? | .
COc1cc2nc(=S)n3[nH]c(CCn4nc(C)cc4C)nc3c2cc1OC | ? | 1.6µM* | 1.3µM* | 7 | ? | 2%
O=C(NC(CO)Cc1ccc([N+](=O)[O-])cc1)C(Cl)Cl (stereo not drawn) | -1% | 16µM* | 9.2µM* | 14 | -2% | 8%
Cc1ccc(C)c2[nH]c(=O)c(C(c3nnnn3C(C)(C)C)N3CC=C(c4ccc(F)cc4)CC3)cc12 (stereo not drawn) | -12% | ? | 16µM* | -15 | -21% | -1%
CCOC(=O)c1sc(N/N=C/c2cc(Br)c(O)c(OC)c2)nc1C | ? | ? | ? | 23 | ? | -11%
CN1/C(=C\C(=O)COC(=O)C2COc3ccccc3O2)C(C)(C)c2ccccc21 (stereo not drawn) | -12% | 12µM* | ? | -2 | -22% | -1%
O=C(c1ccc([N+](=O)[O-])s1)N1CCN(c2ccc(C(F)(F)F)cn2)CC1 | -12% | 13µM* | 16µM* | 15 | -15% | -3%
CC1CCN(S(=O)(=O)c2ccc(C(=O)Nc3nc4ccc(F)cc4s3)cc2)CC1 | . | ? | -30% | . | . | .
COC(=O)C1(Cc2cc(-c3ccc(Cl)cc3)no2)CCN(C(=O)OC(C)(C)C)CC1 | ? | ? | 18µM* | ? | -6% | -8%
O=C(NCCNC(=O)c1ccccc1Br)c1cccnc1 | -1% | 6% | 8% | i | 4% | 0%
CCOc1ccccc1NC(=S)N1CCN(c2cccc(OC)c2)CC1 | -10% | 21µM* | ? | 46 | -21% | ?
Nc1nc(N)nc(-c2cccc([N+](=O)[O-])c2)n1 | 1% | -22% | ? | -21 | 19% | .
CCn1cc(C(=O)OCC(=O)c2ccccc2)c(=O)c2ccc(C)nc21 | 15% | 5% | -1% | 33 | 1% | -2%
SMILES | HT1080NT lethal | DT40 TDP1 CPT | TDP1 cell noCPT | IL-1B inflam inh | HT1080 IDH1KD tx | uPA generation
Cn1c(=O)[nH]c(=O)c2c1nc(NCCO)n2CCOc1ccccc1 | -3% | ? | -8% | 11 | -1% | 11%
Cc1cc(C)c(S(=O)(=O)Nc2ccc(-c3ccc(N4CCCCC4)nn3)cc2)cc1C | . | 8.2µM* | 18µM* | . | . | .
CCC(c1nnnn1-c1c(C)cccc1C)N1CCCN(Cc2ccc(F)cc2)CC1 (stereo not drawn) | ? | ? | 16µM* | -1 | ? | .
CCOc1cc(/C=C2/C(=O)ON=C2C)cc(Br)c1O | -1% | ? | ? | 0 | 6% | -14%
CC1(C(=O)Nc2cccc(OC(F)(F)F)c2)Cc2c(-c3ccc(C(N)=O)cc3)ccnc2O1 (stereo not drawn) | -5% | ? | 16µM* | 83 | ? | .
COc1ccc(CCC(C)NC(=O)Cc2ccc(OC)c(OC)c2)c(OC)c1 (stereo not drawn) | 2% | ? | 18µM* | -1 | 0% | -5%
O=C(O)CCC(=O)Nc1ccccc1C(=O)NCc1ccccc1 | 22% | 0% | -2% | 7 | 30% | 9%
CCOc1ccccc1C(=O)Nc1nc2c(s1)CC(C)CC2 (stereo not drawn) | . | ? | 21µM* | . | . | .
COC(=O)Nc1ccc(SCC(=O)c2cccc([N+](=O)[O-])c2)cc1 | ? | ? | 21µM* | -19 | ? | ?
Cc1ccc(Nc2c3c(nc4nncn24)CCC3)cc1C | . | ? | 16µM* | . | . | .
COc1cc2c(cc1OC)C(C)N(C(=O)c1cc3c(C)cc(C)cc3[nH]1)CC2 (stereo not drawn) | ? | 16µM* | 16µM* | -81* | 6.5µM* | -16%
O=C(CCN1CCOCC1)N1CCCC(Nc2cccc(F)c2)C1 (stereo not drawn) | -5% | -16% | 0% | 19 | 10% | -2%
CC1(C(=O)Nc2ccc3c(c2)OCCO3)CCN1Cc1ccc2ccccc2c1 (stereo not drawn) | ? | ? | -64% | -21 | ? | .
COc1ccc(OC)c(CNC(=O)c2cc3ccc4cccnc4c3[nH]2)c1 | . | ? | 26µM* | . | . | .
CCC(C)c1ccc(S(=O)(=O)N2CCN(C(=O)c3ccc(Cl)c(S(=O)(=O)N4CCOCC4)c3)CC2)cc1 (stereo not drawn) | -10% | ? | 18µM* | 12 | -27% | ?
CC(=O)C1CN(S(=O)(=O)c2ccc(C)cc2)C(c2ccccc2)CC1C (stereo not drawn) | 3% | ? | ? | 20 | -5% | .

Screening data: PubChem BioAssay, National Center for Advancing Translational Sciences (NCATS)
